This is an account of results in paper PMC8384837, “Expanding the binding specificity for RNA recognition by a PUF domain”.

Chain of PUM1 PUF domain R1-RGC (Q14671 828-1176 S863R/R864G/Q867C): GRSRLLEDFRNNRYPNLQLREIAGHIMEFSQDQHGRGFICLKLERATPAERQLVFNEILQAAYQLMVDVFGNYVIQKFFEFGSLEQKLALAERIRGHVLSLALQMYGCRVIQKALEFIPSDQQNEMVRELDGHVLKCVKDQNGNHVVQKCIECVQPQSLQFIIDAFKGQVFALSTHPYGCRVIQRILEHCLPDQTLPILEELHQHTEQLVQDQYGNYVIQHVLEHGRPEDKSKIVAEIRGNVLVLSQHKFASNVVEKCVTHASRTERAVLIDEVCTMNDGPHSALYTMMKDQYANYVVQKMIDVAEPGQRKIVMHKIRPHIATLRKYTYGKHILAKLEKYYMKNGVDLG

One assay addresses PUM1 PUF domain R1-RGC (Homo sapiens, UniProt Q14671 828-1176, S863R;R864G;Q867C). Description: yeast three-hybrid, YBZ-1, SC-Leu-His + 0.5 mM 3-AT, 4 days. The settings on record: tags: N-Gal4 AD-HA kept; label: inside an RPR1-promoter hybrid RNA with tandem MS2 sites; ssRNA. The method in brief:
(§1)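 The interaction score is the log change in how often each variant appears, from input to selection. Frequencies came from PCR-amplified, Illumina-sequenced repeat regions of Pumilio-1 PUF domain libraries grown in strain YBZ-1 (LexA–MS2 coat fusion, HIS3 reporter) alongside matching RNA elements. Input plates were SC-Leu and selection plates were SC-Leu-His + 0.5 mM 3-AT, each for four days, and the log2 calculation used a pseudocount of 1 where a variant was absent.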
For the sequence “GGCUAGAACUAGUGGAUCCCCCGGCGCCCGGCGGCUCGAGCCCGGGUAAGUGUAAAUCGUCUGCAUGCCGCCGGGCGCCAUGCCUGCAGGUCGACUCUAGAAAACAUG”, the binding signal was 3.36 log2 enrichment (interaction score). Still for that read-out and setting: in the case of “GGCUAGAACUAGUGGAUCCCCCGGCGCCCGGCGGCUCGAGCCCGGGUAAGUGUAAAUGGUCUGCAUGCCGCCGGGCGCCAUGCCUGCAGGUCGACUCUAGAAAACAUG” it was 1.27 log2 enrichment (interaction score). “GGCUAGAACUAGUGGAUCCCCCGGCGCCCGGCGGCUCGAGCCCGGGUAAGUGUAAAUUGUCUGCAUGCCGCCGGGCGCCAUGCCUGCAGGUCGACUCUAGAAAACAUG”: the binding signal is 2.07 log2 enrichment (interaction score).

In another assay the target is PUM1 PUF domain R4-WGW (Homo sapiens, UniProt Q14671 828-1176, N971W;H972G;Q975W). The description is as above. The following applies: tags: N-Gal4 AD-HA kept; label: inside an RPR1-promoter hybrid RNA with tandem MS2 sites; ssRNA. The method in brief: as §1
On to “GGCUAGAACUAGUGGAUCCCCCGGCGCCCGGCGGCUCGAGCCCGGGUAAGUGUACAUAGUCUGCAUGCCGCCGGGCGCCAUGCCUGCAGGUCGACUCUAGAAAACAUG”, for which the binding signal was 2 log2 enrichment (interaction score). On to “GGCUAGAACUAGUGGAUCCCCCGGCGCCCGGCGGCUCGAGCCCGGGUAAGUGUAAAUAGUCUGCAUGCCGCCGGGCGCCAUGCCUGCAGGUCGACUCUAGAAAACAUG”, for which the binding signal is 3.2 log2 enrichment (interaction score).

On to “GGCUAGAACUAGUGGAUCCCCCGGCGCCCGGCGGCUCGAGCCCGGGUAAGUGUAUAUAGUCUGCAUGCCGCCGGGCGCCAUGCCUGCAGGUCGACUCUAGAAAACAUG”, for which the binding signal is 3.62 log2 enrichment (interaction score).
